Experimental findings from paper PMC11006913 are described below.

Common to all, as to assay: PBM; 200 nM protein, PBS
Common to all, as to conditions: dsDNA, one strand shown

The target of assay [1] is HOXB9 (Homo sapiens, UniProt P17482 171-250, T197M).
The target in assay [2] is HOXA4 (Homo sapiens, UniProt Q00056 201-287, W262R).
Assay [3] concerns the target HOXC9 (Homo sapiens, UniProt P31274 178-260, K195R).
Another assay concerns the target T1, VENTX (Homo sapiens, UniProt O95231 78-163).
T1 sequence: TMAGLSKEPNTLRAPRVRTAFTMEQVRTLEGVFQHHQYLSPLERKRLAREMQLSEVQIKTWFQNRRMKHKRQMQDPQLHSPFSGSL

Assay [4] concerns the target HOXA7 (Homo sapiens, UniProt P31268 116-202).
Assay [5] concerns the target HOXC10 (Homo sapiens, UniProt Q9NYD6 254-340).
Assay [6] concerns the target HOXB6 (Homo sapiens, UniProt P17509 132-218, K202E).
Assay [7] addresses HOXB9 (Homo sapiens, UniProt P17482 171-250).
Assay [8] addresses HOXC9 (Homo sapiens, UniProt P31274 178-260).
The target in assay [9] is HOXC9 (Homo sapiens, UniProt P31274 178-260, R193K).
The target of assay [10] is HOXA4 (Homo sapiens, UniProt Q00056 201-287).
Assay [11] concerns the target HOXC10 (Homo sapiens, UniProt Q9NYD6 254-340, K271E).
A further assay has as its target VAX1 (Homo sapiens, UniProt Q5SQQ9 86-172).
The target in assay [12] is HOXB9 (Homo sapiens, UniProt P17482 171-250, R186Q).
For assay [13], the target named is HOXC9 (Homo sapiens, UniProt P31274 178-260, R222W).
The next assay has as its target T2, PAX4 (Homo sapiens, UniProt O43316 9-242, R227W).
T2 sequence: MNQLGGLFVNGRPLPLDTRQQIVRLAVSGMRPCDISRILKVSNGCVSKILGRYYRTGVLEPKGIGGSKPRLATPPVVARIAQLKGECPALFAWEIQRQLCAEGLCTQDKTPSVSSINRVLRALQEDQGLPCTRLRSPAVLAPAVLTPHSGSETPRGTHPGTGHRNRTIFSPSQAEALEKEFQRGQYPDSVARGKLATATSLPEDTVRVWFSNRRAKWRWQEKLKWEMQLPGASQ

Assay [14] deals with HOXA2 (Homo sapiens, UniProt O43364 129-215, Y150S).
Assay [15] has as its target HOXA7 (Homo sapiens, UniProt P31268 116-202, W177C).
Assay [16] concerns the target HOXA2 (Homo sapiens, UniProt O43364 129-215).
Assay [17] addresses HOXB6 (Homo sapiens, UniProt P17509 132-218).

Sequence of HOXC9 (Homo sapiens, UniProt P31274 178-260, R222W) (P31274 178-260 R222W): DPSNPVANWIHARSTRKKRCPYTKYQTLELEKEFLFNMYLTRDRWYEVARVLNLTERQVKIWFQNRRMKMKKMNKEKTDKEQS
Sequence of HOXC9 (Homo sapiens, UniProt P31274 178-260, R193K) (P31274 178-260 R193K): as the sequence (P31274 178-260 R222W) above, with R16K, W45R counted along it
Sequence of HOXB9 (Homo sapiens, UniProt P17482 171-250, T197M) (P17482 171-250 T197M): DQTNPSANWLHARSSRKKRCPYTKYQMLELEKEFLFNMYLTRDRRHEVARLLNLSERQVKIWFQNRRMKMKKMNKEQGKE
Sequence of HOXC9 (Homo sapiens, UniProt P31274 178-260) (P31274 178-260): as the sequence (P31274 178-260 R222W) above, with W45R counted along it
Sequence of HOXB9 (Homo sapiens, UniProt P17482 171-250, R186Q) (P17482 171-250 R186Q): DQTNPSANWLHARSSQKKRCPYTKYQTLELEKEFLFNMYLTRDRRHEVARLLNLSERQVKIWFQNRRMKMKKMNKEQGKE
Sequence of HOXA7 (Homo sapiens, UniProt P31268 116-202) (P31268 116-202): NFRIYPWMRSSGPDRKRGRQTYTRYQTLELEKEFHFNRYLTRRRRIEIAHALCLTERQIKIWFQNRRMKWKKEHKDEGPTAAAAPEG
Sequence of HOXA4 (Homo sapiens, UniProt Q00056 201-287, W262R) (Q00056 201-287 W262R): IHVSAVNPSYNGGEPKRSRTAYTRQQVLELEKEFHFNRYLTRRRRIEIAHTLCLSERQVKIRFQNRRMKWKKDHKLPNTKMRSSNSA
Sequence of HOXB6 (Homo sapiens, UniProt P17509 132-218, K202E) (P17509 132-218 K202E): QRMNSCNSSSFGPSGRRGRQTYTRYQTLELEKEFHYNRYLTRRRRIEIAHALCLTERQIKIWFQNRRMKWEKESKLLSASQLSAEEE
Sequence of HOXB9 (Homo sapiens, UniProt P17482 171-250) (P17482 171-250): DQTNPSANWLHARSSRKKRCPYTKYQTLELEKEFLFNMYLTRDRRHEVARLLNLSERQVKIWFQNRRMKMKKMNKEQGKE
Sequence of VAX1 (Q5SQQ9 86-172): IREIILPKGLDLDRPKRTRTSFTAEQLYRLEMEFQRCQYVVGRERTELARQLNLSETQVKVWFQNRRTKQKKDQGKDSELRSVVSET
Sequence of HOXC10 (Homo sapiens, UniProt Q9NYD6 254-340, K271E) (Q9NYD6 254-340 K271E): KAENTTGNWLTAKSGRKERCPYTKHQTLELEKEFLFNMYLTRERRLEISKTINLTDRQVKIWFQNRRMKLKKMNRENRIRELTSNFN
Sequence of HOXA2 (Homo sapiens, UniProt O43364 129-215) (O43364 129-215): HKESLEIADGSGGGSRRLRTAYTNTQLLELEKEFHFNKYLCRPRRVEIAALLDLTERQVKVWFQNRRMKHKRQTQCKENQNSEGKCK
Sequence of HOXA2 (Homo sapiens, UniProt O43364 129-215, Y150S) (O43364 129-215 Y150S): as the sequence (O43364 129-215) above, with Y22S counted along it
Sequence of HOXA7 (Homo sapiens, UniProt P31268 116-202, W177C) (P31268 116-202 W177C): as the sequence (P31268 116-202) above, with W62C counted along it
Sequence of HOXA4 (Homo sapiens, UniProt Q00056 201-287) (Q00056 201-287): as the sequence (Q00056 201-287 W262R) above, with R62W counted along it
Sequence of HOXC9 (Homo sapiens, UniProt P31274 178-260, K195R) (P31274 178-260 K195R): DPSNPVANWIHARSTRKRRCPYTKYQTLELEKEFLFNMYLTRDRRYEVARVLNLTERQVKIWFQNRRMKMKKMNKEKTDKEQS
Sequence of HOXC10 (Homo sapiens, UniProt Q9NYD6 254-340) (Q9NYD6 254-340): as the sequence (Q9NYD6 254-340 K271E) above, with E18K counted along it
Sequence of HOXB6 (Homo sapiens, UniProt P17509 132-218) (P17509 132-218): as the sequence (P17509 132-218 K202E) above, with E71K counted along it

In the case of AATTAATT, the binding signal in the assay with HOXB9 [1] is 10.3 upbm affinity estimate (log intensity, higher = more binding, comparable within an allelic series); with HOXA4 [2] it was 10.8 upbm affinity estimate (log intensity, higher = more binding, comparable within an allelic series); with HOXC9 [3], 12.9 upbm affinity estimate (log intensity, higher = more binding, comparable within an allelic series); with VENTX, 12.5 upbm affinity estimate (log intensity, higher = more binding, comparable within an allelic series); with HOXA7 [4], 11.9 upbm affinity estimate (log intensity, higher = more binding, comparable within an allelic series); with HOXC10 [5], 12.2 upbm affinity estimate (log intensity, higher = more binding, comparable within an allelic series). Also, the binding signal with HOXB6 [6] is 10.2 upbm affinity estimate (log intensity, higher = more binding, comparable within an allelic series); with HOXB9 [7], 12.2 upbm affinity estimate (log intensity, higher = more binding, comparable within an allelic series); with HOXC9 [8], 12.8 upbm affinity estimate (log intensity, higher = more binding, comparable within an allelic series); with HOXC9 [9] it was 12.8 upbm affinity estimate (log intensity, higher = more binding, comparable within an allelic series); with HOXA4 [10], 14 upbm affinity estimate (log intensity, higher = more binding, comparable within an allelic series); in the assay with HOXC10 [11] it was 12.2 upbm affinity estimate (log intensity, higher = more binding, comparable within an allelic series). In addition, the binding signal was 13.3 upbm affinity estimate (log intensity, higher = more binding, comparable within an allelic series) with VAX1; 11.9 upbm affinity estimate (log intensity, higher = more binding, comparable within an allelic series) with HOXB9 [12]; 11.2 upbm affinity estimate (log intensity, higher = more binding, comparable within an allelic series) in the assay with HOXC9 [13]; 11.3 upbm affinity estimate (log intensity, higher = more binding, comparable within an allelic series) in the assay with PAX4; 11 upbm affinity estimate (log intensity, higher = more binding, comparable within an allelic series) in the assay with HOXA2 [14]; 8.91 upbm affinity estimate (log intensity, higher = more binding, comparable within an allelic series) in the assay with HOXA7 [15]. In addition, the binding signal is 12.8 upbm affinity estimate (log intensity, higher = more binding, comparable within an allelic series) in the assay with HOXA2 [16] and 12.4 upbm affinity estimate (log intensity, higher = more binding, comparable within an allelic series) in the assay with HOXB6 [17].

As for TAATTACA, the binding signal was 10.3 upbm affinity estimate (log intensity, higher = more binding, comparable within an allelic series) with HOXB9 [1]; 10.8 upbm affinity estimate (log intensity, higher = more binding, comparable within an allelic series) with HOXA4 [2]; 12.9 upbm affinity estimate (log intensity, higher = more binding, comparable within an allelic series) with HOXC9 [3]; 12.7 upbm affinity estimate (log intensity, higher = more binding, comparable within an allelic series) with VENTX; 12.1 upbm affinity estimate (log intensity, higher = more binding, comparable within an allelic series) in the assay with HOXA7 [4]; 12.3 upbm affinity estimate (log intensity, higher = more binding, comparable within an allelic series) with HOXC10 [5]. In addition, the binding signal was 10.2 upbm affinity estimate (log intensity, higher = more binding, comparable within an allelic series) in the assay with HOXB6 [6]; 12.1 upbm affinity estimate (log intensity, higher = more binding, comparable within an allelic series) in the assay with HOXB9 [7]; 12.8 upbm affinity estimate (log intensity, higher = more binding, comparable within an allelic series) with HOXC9 [8]; 12.9 upbm affinity estimate (log intensity, higher = more binding, comparable within an allelic series) with HOXC9 [9]; 14.2 upbm affinity estimate (log intensity, higher = more binding, comparable within an allelic series) with HOXA4 [10]; 12.3 upbm affinity estimate (log intensity, higher = more binding, comparable within an allelic series) in the assay with HOXC10 [11]. Also, the binding signal was 13.6 upbm affinity estimate (log intensity, higher = more binding, comparable within an allelic series) in the assay with VAX1; 11.8 upbm affinity estimate (log intensity, higher = more binding, comparable within an allelic series) in the assay with HOXB9 [12]; 11 upbm affinity estimate (log intensity, higher = more binding, comparable within an allelic series) with HOXC9 [13]; 11.2 upbm affinity estimate (log intensity, higher = more binding, comparable within an allelic series) with PAX4; 11 upbm affinity estimate (log intensity, higher = more binding, comparable within an allelic series) in the assay with HOXA2 [14]; 8.98 upbm affinity estimate (log intensity, higher = more binding, comparable within an allelic series) with HOXA7 [15]. In addition, the binding signal with HOXA2 [16] is 13.3 upbm affinity estimate (log intensity, higher = more binding, comparable within an allelic series); with HOXB6 [17] it was 12.5 upbm affinity estimate (log intensity, higher = more binding, comparable within an allelic series).

In the case of ATAATTAC, the binding signal with HOXB9 [1] was 10.5 upbm affinity estimate (log intensity, higher = more binding, comparable within an allelic series); with HOXA4 [2] it was 10.9 upbm affinity estimate (log intensity, higher = more binding, comparable within an allelic series); with HOXC9 [3], 13 upbm affinity estimate (log intensity, higher = more binding, comparable within an allelic series); with VENTX it was 12.5 upbm affinity estimate (log intensity, higher = more binding, comparable within an allelic series); with HOXA7 [4] it was 12.2 upbm affinity estimate (log intensity, higher = more binding, comparable within an allelic series); with HOXC10 [5] it was 12.4 upbm affinity estimate (log intensity, higher = more binding, comparable within an allelic series). The binding signal with HOXB6 [6] is 10.2 upbm affinity estimate (log intensity, higher = more binding, comparable within an allelic series); in the assay with HOXB9 [7], 12.1 upbm affinity estimate (log intensity, higher = more binding, comparable within an allelic series); in the assay with HOXC9 [8], 13 upbm affinity estimate (log intensity, higher = more binding, comparable within an allelic series); in the assay with HOXC9 [9], 12.9 upbm affinity estimate (log intensity, higher = more binding, comparable within an allelic series); with HOXA4 [10], 14.2 upbm affinity estimate (log intensity, higher = more binding, comparable within an allelic series); with HOXC10 [11] it was 12.4 upbm affinity estimate (log intensity, higher = more binding, comparable within an allelic series). Also, the binding signal with VAX1 was 13.4 upbm affinity estimate (log intensity, higher = more binding, comparable within an allelic series); in the assay with HOXB9 [12], 11.9 upbm affinity estimate (log intensity, higher = more binding, comparable within an allelic series); with HOXC9 [13] it was 11.1 upbm affinity estimate (log intensity, higher = more binding, comparable within an allelic series); with PAX4 it was 11.2 upbm affinity estimate (log intensity, higher = more binding, comparable within an allelic series); with HOXA2 [14] it was 11.1 upbm affinity estimate (log intensity, higher = more binding, comparable within an allelic series); in the assay with HOXA7 [15], 9.02 upbm affinity estimate (log intensity, higher = more binding, comparable within an allelic series). Besides, the binding signal with HOXA2 [16] was 13.1 upbm affinity estimate (log intensity, higher = more binding, comparable within an allelic series); with HOXB6 [17], 12.6 upbm affinity estimate (log intensity, higher = more binding, comparable within an allelic series).
